Out of some 48,000 compounds screened, about 13,000 (27%) showed an effect of 50% or more. This is one part of the list.

For the assay, the system named is Wolbachia pipientis. In words: Anti-Wolbachia Cell-Based Screen. The following applies: 5 µM. Details: scale not given: in the data most compounds retested in dose-response had high values. The class given is functional.
`O=C(Nc1ccccc1)N1C[C@H]2C[C@H](C(=O)N3CCOCC3)[C@@H](C1)O2`: the “Percent Effect” value stood at 114.8%. To `CC(=O)c1ccc(NC(=O)C(NC(=O)Nc2ccccc2)C(C)C)cc1` (configuration not stated) belongs 128.1%; to `COc1ccccc1CC1CCCN(CCN2CCOC2=O)C1` (configuration not stated), -15.91%.

For the compound `CCOc1c(OC)cc(/C=C/c2ncc(C(=O)NC)s2)cc1OC`, the “Percent Effect” value amounted to -0.7468%.

Regarding `O=C(Cc1cc(-c2ccc3c(c2)OCO3)on1)NC1CCCC1`, the “Percent Effect” value is reported as -5.202%. Under `Cc1ccc(N2CCCN(C(=O)CC3C=CCC3)CC2)nn1` (configuration not stated) stands 107%; under `CN(C)C(=O)CCS(=O)(=O)Cc1ccn(-c2cccc(F)c2)n1`, -10.5%; under `CCC[C@H]1CN(Cc2ccc3c(c2)OCCO3)C[C@@H]1NC(=O)COC`, -19.75%.

As to `CCN(C)c1ncnc2c1CCN(C(=O)c1ccc(C)o1)CC2`, the “Percent Effect” value is recorded as 16.8%. Under `COc1ccc(NC2CCN(C3CC3)C2=O)cn1` (configuration not stated) stands -16.66%; under `CN1C[C@@H](C(=O)NCC(F)(F)F)[C@@]2(CCc3ccccc3C(=O)N2)C1`, 103.7%.

As to `CC(C)NC(=O)c1cccc(Oc2ccc3nncn3n2)c1`, the “Percent Effect” value is reported as 131.1%. Under `COc1cc(-c2n[nH]c(CCN)n2)cc(OC)c1OC` stands 136.2%; under `COCc1noc(-c2ccc(N3CCCCC3CCCO)nc2)n1` (configuration not stated), 5.834%; under `Cc1ccc2ncn(CC(O)CN3CCC(C)CC3)c(=O)c2c1` (configuration not stated), 8.084%. To `Cc1nc(-c2cccc(N3CCC(N[C@@H]4CCOC4)CC3)c2)cs1` belongs 61.49%; to `CC(C)COC(C)C(=O)N1CCCCC1` (configuration not stated), 22.01%. To `CCN1CCc2nc(N3CCOCC3)nc(NC(C)C)c2C1` belongs -4.113%; to `Cc1nc(C2(NCc3ccc(C#N)cc3F)CCCC2)no1`, 14.6%.

For the compound `Cc1ccc(C(=O)O)cc1S(=O)(=O)Nc1nn(-c2ccccc2)cc1C`, the “Percent Effect” value was -18.22%. Under `O=C(NC1CC1)NC(c1cc(F)ccc1F)C1CC1` (configuration not stated) stands -0.2014%; under `CCCN1CCN(Cc2nc3ccccc3[nH]2)[C@H]2CS(=O)(=O)C[C@H]21`, -8.969%.

Regarding `CCN1C[C@@H]2CN(C(=O)c3ccsc3)C[C@@H]2C1=O`, the “Percent Effect” value was -7.34%.

With `COCC1CN(C(=O)Cc2ccccn2)Cc2c1cnn2CC1CC1.O=C(O)C(F)(F)F.O=C(O)C(F)(F)F` (configuration not stated), the “Percent Effect” value turned out to be -11.65%.

As to `N#Cc1cnc(N2Cc3cnn(Cc4ccc(F)cc4)c3C2)nc1N`, the “Percent Effect” value was found to be -0.8846%.

On to `COCCNS(=O)(=O)c1cccc2c1CN(C(=O)c1cc(C)on1)CC2`, for which the “Percent Effect” value is given as -0.4963%. As to `CCn1cc(C(=O)Nc2ccc(C)cc2C(=O)NC)cn1`, the “Percent Effect” value is given as -4.213%. Under `COc1ccc(-n2ccc(C(=O)N3CCC(C(N)=O)C3)n2)cc1` (configuration not stated) stands -0.5166%; under `CO[C@H]1CN(C(=O)c2cccnc2)[C@@H]2CCCO[C@H]12.O=C(O)C(F)(F)F`, 121%; under `O=C(O)C(F)(F)F.O=C(O)C(F)(F)F.O=C(c1ccncc1)N1CCCn2c(CN3CCCC3)nnc2C1`, -6.384%. Under `CN(CC1(O)CCCN(c2ccccn2)C1)C(=O)Cc1ccsc1` (configuration not stated) stands -7.252%; under `CS(=O)(=O)C1CCN(S(=O)(=O)c2ccc(F)c(F)c2)CC1`, 110.6%.

Regarding `O=C1CC(NS(=O)(=O)c2ccc(F)c(Cl)c2)CN1` (configuration not stated), the “Percent Effect” value was 135.6%.

For the compound `CCCN1CCC(N2CCC(Cn3cc(C4CC4)nn3)CC2)CC1`, the “Percent Effect” value was -14.8%. To `O=C(C1CCCN(Cc2ccccc2)C1)N1CCc2sccc2C1` (configuration not stated) belongs 14.78%; to `O=C(Nc1ccc(F)cc1)N1C[C@H]2C[C@H](C(=O)N3CCCC3)[C@@H](C1)O2`, 125.2%. To `Cc1ccc(N2CC[C@@H]3[C@@H]2CCN3C(=O)Cc2cccs2)nn1.O=C(O)C(F)(F)F` belongs 109.8%; to `CS(=O)(=O)N1CCN(C(=O)CN2CCCc3c(F)cc(F)cc32)CC1`, 12.08%.

As for `CC(C#N)CN(C)C(=O)c1cn(-c2ccc(Br)cc2)cn1` (configuration not stated), the “Percent Effect” value is reported as 17.58%. Under `CCn1nnc2c1C(COCC(=O)N(C)C)CN(Cc1ccoc1)C2` (configuration not stated) stands 95.43%; under `CC(C)CN1CCN(Cc2nc3ccccc3[nH]2)[C@H]2CS(=O)(=O)C[C@H]21`, -2.653%; under `CCC(C)(CC(=O)OC)NC(=O)c1ccc(C(C)=O)cc1` (configuration not stated), 5.798%. To `CN(Cc1ccon1)C1CCN(c2cccc(-c3cscn3)c2)CC1` belongs -11.17%.

On to `Cc1nn(C)cc1C(=O)N1CCC(CSc2ccccc2)C1` (configuration not stated), for which the “Percent Effect” value was -5%.

As for `N#Cc1cccc(OCCN2CCC(C(=O)N3CCOCC3)CC2)c1`, the “Percent Effect” value is -12.33%. Turning to `Cc1c(C(C)NC(=O)Nc2ccccc2F)cnn1C` (configuration not stated), the “Percent Effect” value worked out at 3.461%. On to `CN(C)[C@@H]1CO[C@H](CNC(=O)c2ccccc2)[C@H]1O`, for which the “Percent Effect” value is given as 9.178%. As to `COc1ccc2cc(C3CN(C(=O)COC(C)C)CCO3)ccc2c1` (configuration not stated), the “Percent Effect” value is reported as -0.3239%. Under `CCc1ccsc1C(=O)N1CCN(CC(N)=O)CC1` stands 101.9%. For `CCc1nc(N2CCCC(CO)(CCOC)C2)ncc1C` (configuration not stated), the “Percent Effect” value was 2.131%. As for `COc1ccc(-c2nccc(C3CCCN3C)n2)cc1` (configuration not stated), the “Percent Effect” value turned out to be 122.9%. Under `O=S(=O)(NCCn1ccc(-c2ccccn2)n1)C1CCCCC1` stands 96.49%.

For the origin of these results see ChEMBL document CHEMBL3988442, “University of Dundee, Small-Polar-MMV Screening Library” (2021).
